Cycloheximide cs – affects cycloheximide protein synthesis inhibition readout, counter-screen | 12% of 300,000 active | max response, % | cell reporter, cycloheximide protein synthesis inhibition counterscreen; in the data active means max response mostly above about 13%, no sharp cut-off; inactive means mostly below about 14%; further: read at 38.3 µM for the half of the compounds with a filed dose; 0% is about no effect
Vaccinia mCherry – inhibitors of vaccinia virus infection (mCherry reporter signal); Vaccinia virus mCherry reporter infection, fluorescence; Potency, µM (top dose mostly 36.5 µM), for the others: at the highest dose activity change, negative = inhibition, most hits filed as inhibitors; 0.63% of 310,000 active; AID 720579; calls by dose curve; tested in A549 cells; further: potency means the concentration at half of the fitted maximal effect; on the % scale 0 is the no-effect control and ±100 the full control effect; nearly all actives have a fitted effect of over 35% in size
Marburg entry inh – Marburg virus entry inhibition; Potency, µM (series often up to 37.8 µM), for inactives: top-dose activity change, negative = inhibition, most hits filed as inhibitors; 1.8% of 300,000 active; Marburg virus pseudotyped entry inhibition, cell reporter; AID 540276; calls by dose curve; tested in HEK293 cells; further: potency means the concentration at half of the fitted maximal effect; on the % scale 0 is the no-effect control and ±100 the full control effect
LASV entry inh – inhibitors of Lassa virus binding or cell entry | 1.2% of 300,000 active | Lassa virus pseudotype entry inhibition, cell reporter | Potency, µM (titrated, usually from 37.9 µM), without a hit: top-dose activity change, negative = inhibition, most hits filed as inhibitors; calls by dose curve; tested in HEK293 cells; further: potency means the concentration at half of the fitted maximal effect; on the % scale 0 is the no-effect control and ±100 the full control effect; nearly all actives have a fitted effect of over 50% in size
Shiga inhibitor – inhibitors of Shiga toxin in Vero cells. Vero cells, Shiga toxin protein synthesis inhibition reporter. inhibition, % at 38.7 µM. 9.2% of 290,000 active; in the data active means inhibition mostly above about 28%, no sharp cut-off; inactive means mostly below about 43%; further: 0% is about no effect
VACV Venus inh – vaccinia inhibition (Venus reporter) | Potency, µM (doses to about 36.5 µM), inactives show top-dose activity change, negative = inhibition, actives largely listed as inhibitors | 0.46% of 330,000 active | Vaccinia virus Venus reporter expression, fluorescence; calls by dose curve; tested in A549 cells; further: potency means the concentration at half of the fitted maximal effect; on the % scale 0 is the no-effect control and ±100 the full control effect; nearly all actives have a fitted effect of over 30% in size
An asterisk follows results filed as active; i = inactive; u = inconclusive; x = no result shown; ! = not active in a repeat; [ ] = another dose, or the depositor's remark. This is one part of a sample in which hits are shown more often than they occur.

SMILES	Cycloheximide cs	Vaccinia mCherry	Marburg entry inh	LASV entry inh	Shiga inhibitor	VACV Venus inh
Cc1cc(C(=O)N/N=C/c2cccc(OC(=O)c3ccco3)c2)n[nH]1	46*	x	u	6%	34	x
CN(Cc1cnc2ccccn12)C(=O)c1cc(NC(=O)c2ccccc2)cc2ncn(C3CCCC3)c12	x	-13%	x	x	x	-15%
Cc1csc[n+]1CC(=O)c1ccc(I)cc1	x	-14%	x	x	x	-17%
c1ccc(-c2cn3nc(-c4ccccc4)c(-c4ccccc4)nc3n2)cc1	3	x	-2%	1%	26	x
N/C(=N\OC(=O)CC1CCCCC1)c1ccncc1	17*	x	18%	7%	58*	x
COc1cccc(Cn2c(CNC(=O)c3cc([N+](=O)[O-])ccc3Cl)nc3cccnc32)c1	x	-17%	x	-18%[46.1 µM]	x	-10%
Cc1c(C(=O)N/N=C/c2cccnc2)sc(=S)n1C	-4	-10%	u	u	-2	-13%
CC(O)(COc1ccccc1)c1ccc2c(c1)CN(Cc1cccc3ncccc13)CCO2 (configuration not stated)	x	-19%	x	x	x	-4%
CC(C)OCCCNC(=O)Cn1c(-c2cccs2)cc2cc(F)ccc21	x	-1%	-5%[46.1 µM]	-6%[46.1 µM]	x	-6%
COc1cccc(CNC(=O)c2ccc3c(c2)nnn3C2CCCC2)c1	x	-4%	x	-11%[46.1 µM]	x	-4%
OCCC1CN(CC(c2ccccc2)c2ccccc2)CCN1C1CCCC1 (configuration not stated)	-2	-20%	13µM*	u	11	-16%
CCCCSC(=O)Nc1ccccc1	31*	-16%	22%[46.1 µM]	-4%	85*	-19%
O=C(NCC1(N2CCCCC2)CCCCC1)c1ccc(-n2cc(NC(=O)c3cccnc3)cn2)cc1	x	-12%	x	x	x	-17%
O=C(NCC(O)c1ccccc1)c1cccs1 (configuration not stated)	42*	x	x	x	79*	x
Cc1ccc(-n2c(SCc3nc(-c4ccccc4C)no3)nnc2-c2ccncc2)cc1C	x	-6%	u	u	x	1%
CN(C)c1ccc(C(=O)NCc2ccc3c(c2)CCN3C(=O)c2ccccc2)cc1	x	-8%	x	2%[46.1 µM]	x	-7%
COC(=O)c1ccccc1SCC(=O)Nc1ccc(N2CCOCC2)cc1	37*	-16%	-23%	u	55*	-3%
C=CCOc1c(Br)cc(CNc2ccc(NC(=O)C(C)C)c(OC)c2)cc1OCC	34*	i	-21%	2%	10	-10%
Cc1ccc(NC(=O)C(=O)NCC(c2cccnc2)N2CCN(c3ccccc3F)CC2)cc1Cl (configuration not stated)	x	-18%	x	0%[46.1 µM]	x	-17%
COc1cc(NC(=O)CSc2cc(C)c3cc(C)cc(C)c3n2)c(C(=O)O)cc1OC	5	x	x	x	2	x
Cc1ccc(-c2cc(=O)c3cc(C)ccc3[nH]2)cc1	43*!	0%	8.2µM*	15µM*	59*!	u
COc1cc2c(c(OC)c1)[C@H](C=Cc1ccccc1)[C@@H]([C@H](O)CO)OC2	x	x	17%[14.2 µM]	x	x	x
O=C(CSCc1ccc(Br)cc1)NCCc1ccccc1	-3	x	x	x	2	x
CC(C)(C)C1CCC(=NNc2nc3ccccc3[nH]2)CC1 (configuration not stated)	37*	-15%	u	12%[46.1 µM]	68*	-13%
CCC1(c2ccccc2)C(=O)N(C(=O)OC(C)(C)C)N1C(=O)OC(C)(C)C (configuration not stated)	x	-18%	x	x	x	-18%
SMILES	Cycloheximide cs	Vaccinia mCherry	Marburg entry inh	LASV entry inh	Shiga inhibitor	VACV Venus inh
CCOc1ccc(CN2CCCC(CO)(Cc3ccccc3F)C2)cc1 (configuration not stated)	-3	x	x	x	-1	x
Cc1cc(O)cc(=O)n1Cc1ccco1	-2	-11%	15%	-2%	-18	-18%
Cc1ccc(SCC(=O)N2CCOCC2)cc1	23*	-12%	u	33%	35*	0%
CNC(=O)CSCc1c(F)cccc1Cl	-5	x	4%	-18%	-4	x
O=C(COC(=O)C1CCCC1)NCc1ccc(Cl)cc1	-3	i	u	13%[46.1 µM]	-5	-14%
COc1ccc(-n2ccc(-c3sc(NCc4cc(OC)c5c(c4)OCO5)nc3C)n2)cc1	x	-16%	x	x	x	-10%
COc1ccc(-c2cc(C(=O)c3c(N)n(C)c(=O)n(C)c3=O)c3ccccc3n2)cc1OC	25*	x	x	x	14	x
CCC(=NCCc1c[nH]c2ccccc12)c1c(O)n(-c2ccc(C)cc2)c(=O)[nH]c1=O	-1	-26%	u	1.8µM*	9	-20%
c1cncc(CSc2ccc(-c3cccnc3)nn2)c1	16	-12%	17%[46.1 µM]	-17%[46.1 µM]	67*	-14%
COC(=O)c1cccc(Cn2nnc3ccccc3c2=O)c1	-3	x	3%[46.1 µM]	1%	21	-9%
COCCN1C(=O)c2ccc(C(=O)Nc3nccs3)cc2C1=O	21	-23%	19%	1%	17	-9%
C/C(=N\OC(=O)Nc1ccc(Cl)cc1)c1ccc(F)c(F)c1	17*	-18%	22%[46.1 µM]	-29%[46.1 µM]	54*	-16%
CCOC(=O)c1sc(NC(=O)Cc2ccc(F)cc2)nc1C	29*	i	3%[46.1 µM]	-7%	46	-4%
COc1ccccc1CNC(=O)c1cn(C)c2ccc(S(=O)(=O)N3CCCCC3)cc2c1=O	10	x	x	x	17	x
CC(C)c1ccc(NC(=O)CSc2ncccc2C(=O)Oc2cccc([N+](=O)[O-])c2)cc1	46*	-11%	u	u	36*	-14%
C=C(C)C1CC=C(CN2CCN(Cc3ccccc3)CC2)CC1 (configuration not stated)	10	x	x	x	9	x
Cc1occc1C(=O)Nc1sc2c(c1C(N)=O)CCCCC2	29*	u	u	u	62*	-27%
C/C(=N/Nc1ccc([N+](=O)[O-])cc1)c1ccc(C)cc1C	42*	u	-46%	-15%	94*	-23%
Nn1c(SCc2ccccc2)nnc1-c1ccccn1	30*	x	5%	5%	38*	x
O=C(Cc1ccccc1)N/N=C/C=C/c1ccccc1[N+](=O)[O-]	16*	-13%	0%[14.2 µM]	-3%	18	-1%
Cn1cccc1/C=N/NC(=O)c1ccncc1	3	-23%	6%[46.1 µM]	8%[46.1 µM]	-7	-5%
COc1ccc2cc(CNCc3ccccc3C(F)(F)F)c(N3CCCC(CO)C3)nc2c1 (configuration not stated)	x	-5%	x	x	x	10%
CCOc1ccc(OCCC(=O)OCC(=O)c2c(N)n(C)c(=O)n(C)c2=O)cc1	x	i	u	3%[46.1 µM]	x	-4%
Cc1ccc(S(=O)(=O)N2CCC(=O)N(C(COCc3ccc(C(F)(F)F)cc3)C(C)C)CC2)cc1 (configuration not stated)	-3	i	u	13µM*	-7	u
O=C(/C=C/c1ccc2c(c1)OCO2)c1ccc(O)cc1O	x	u	u	u	x	-8%
CC(C(=O)NCc1ccccc1F)n1ccc2cc(S(=O)(=O)N3CCCC3)ccc21 (configuration not stated)	x	i	x	-1%[46.1 µM]	x	-24%
O=C(/C=C/Nc1cccc(F)c1)c1ccco1	35*	x	u	u	76*	x
COC(=O)c1c(N)n(-c2ccc(OC)c(OC)c2)c2nc3ccccc3nc12	x	9%	-27%[46.1 µM]	2%[46.1 µM]	x	0%
CCOc1ccc(CC(=O)Nc2nccs2)cc1	20*	0%	-5%[46.1 µM]	-3%	12	3%
O=C(COc1cccnc1[N+](=O)[O-])NCCc1ccccc1	14*	-26%	u	5%	16	5%

Screening data from PubChem BioAssay.
